Results from PubChem BioAssay (NCATS).
Results filed as inconclusive are left out. A call without a number means that no potency is given here. Unmarked numbers belong to inactive results. Activity calls are given as the source filed them. The call rests on the fitted dose curve; in most records, active means well fitted cell-killing curve with a large enough effect; inconclusive means small, poorly fitted or top-dose-only effect, or effect the other way; inactive means no such curve, though single readings can be large or run the other way.

Tests used:
[1] = Quantitative High-Throughput drug screen in 47 multiple myeloma cell lines against the NCATS MIPE library collection: MM1R_ATCC cell viability assay (AID 1918981); further: nearly all actives have a fitted effect of over 35% in size; further: potency means the concentration at half of the fitted maximal effect
Outline: (§1)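 Plated at 500 cells per well, myeloma lines received MIPE 4.0 compounds by pin tool. Following 48 h culture at 37 °C, CellTiter-Glo luminescence gave viability relative to DMSO and media-only controls.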

[2] = Quantitative High-Throughput drug screen in 47 multiple myeloma cell lines against the NCATS MIPE library collection: LP1_DSMZ cell viability assay (AID 1918982); further: nearly all actives have a fitted effect of over 35% in size; further: potency means the concentration at half of the fitted maximal effect
Outline: as §1

[3] = Quantitative High-Throughput drug screen in 47 multiple myeloma cell lines against the NCATS MIPE library collection: KMS28PE_JCRB cell viability assay (AID 1918983); further: nearly all actives have a fitted effect of over 35% in size; further: potency means the concentration at half of the fitted maximal effect
Outline: as §1

[4] = Quantitative High-Throughput drug screen in 47 multiple myeloma cell lines against the NCATS MIPE library collection: L363_DSMZ cell viability assay (AID 1918984); settings: L363 myeloma viability, CellTiter-Glo ATP luminescence, 48 h; viability (% of control): at 45.8 µM (top of the series); further: nearly all actives have a fitted effect of over 40% in size; further: potency means the concentration at half of the fitted maximal effect
Outline: as §1

[5] = Quantitative High-Throughput drug screen in 47 multiple myeloma cell lines against the NCATS MIPE library collection: KMS34_JCRB cell viability assay (AID 1918985); further: nearly all actives have a fitted effect of over 40% in size; further: potency means the concentration at half of the fitted maximal effect
Outline: as §1

[6] = Quantitative High-Throughput drug screen in 47 multiple myeloma cell lines against the NCATS MIPE library collection: OPM1_PLB cell viability assay (AID 1918989); further: nearly all actives have a fitted effect of over 40% in size; further: potency means the concentration at half of the fitted maximal effect
Outline: as §1

[7] = Quantitative High-Throughput drug screen in 47 multiple myeloma cell lines against the NCATS MIPE library collection: SKMM1_PLB cell viability assay (AID 1919863); settings: SKMM1 myeloma viability, CellTiter-Glo ATP, 48 h; viability: hits give low values; further: potency means the concentration at half of the fitted maximal effect; nearly all actives have a fitted effect of over 35% in size
Outline: as §1

[8] = Quantitative High-Throughput drug screen in 47 multiple myeloma cell lines against the NCATS MIPE library collection: U266_ATCC cell viability assay (AID 1919864); further: nearly all actives have a fitted effect of over 35% in size; further: potency means the concentration at half of the fitted maximal effect
Outline: as §1

[9] = Quantitative High-Throughput drug screen in 47 multiple myeloma cell lines against the NCATS MIPE library collection: XG6_PLB cell viability assay (AID 1919865); further: nearly all actives have a fitted effect of over 40% in size; further: potency means the concentration at half of the fitted maximal effect
Outline: as §1

[10] = Quantitative High-Throughput drug screen in 47 multiple myeloma cell lines against the NCATS MIPE library collection: XG1_PLB cell viability assay (AID 1919866); further: nearly all actives have a fitted effect of over 35% in size; further: potency means the concentration at half of the fitted maximal effect
Outline: as §1

[11] = Quantitative High-Throughput drug screen in 47 multiple myeloma cell lines against the NCATS MIPE library collection: PE2_PLB cell viability assay (AID 1919869); further: nearly all actives have a fitted effect of over 35% in size; further: potency means the concentration at half of the fitted maximal effect
Outline: as §1

[12] = Quantitative High-Throughput drug screen in 47 multiple myeloma cell lines against the NCATS MIPE library collection: PCM6_Riken cell viability assay (AID 1919870); further: nearly all actives have a fitted effect of over 30% in size; further: potency means the concentration at half of the fitted maximal effect
Outline: as §1

[13] = Quantitative High-Throughput drug screen in 47 multiple myeloma cell lines against the NCATS MIPE library collection: RPMI8226_ATCC cell viability assay (AID 1919871); further: nearly all actives have a fitted effect of over 30% in size; further: potency means the concentration at half of the fitted maximal effect
Outline: as §1

[14] = Quantitative High-Throughput drug screen in 47 multiple myeloma cell lines against the NCATS MIPE library collection: OPM2_DSMZ cell viability assay (AID 1919872); further: nearly all actives have a fitted effect of over 30% in size; further: potency means the concentration at half of the fitted maximal effect
Outline: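 Relative luminescence from CellTiter-Glo served as the viability signal, referenced to DMSO-treated (100%) and cell-free medium (0%) controls. Treatment lasted 48 hours at 37C with 500 cells per well.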

[15] = Quantitative High-Throughput drug screen in 47 multiple myeloma cell lines against the NCATS MIPE library collection: KMS11_JCRBsus cell viability assay (AID 1919873); further: nearly all actives have a fitted effect of over 50% in size; further: potency means the concentration at half of the fitted maximal effect
Outline: as §1

[16] = Quantitative High-Throughput drug screen in 47 multiple myeloma cell lines against the NCATS MIPE library collection: OCIMY7_PLB cell viability assay (AID 1918987); settings: OCI-MY7 myeloma viability, CellTiter-Glo ATP, 48 h; viability (% of DMSO): at 45.8 µM (top of the series); further: nearly all actives have a fitted effect of over 65% in size
Outline: as §1

[17] = Quantitative High-Throughput drug screen in 47 multiple myeloma cell lines against the NCATS MIPE library collection: KMS28BM_JCRB cell viability assay (AID 1919874); further: nearly all actives have a fitted effect of over 35% in size; further: potency means the concentration at half of the fitted maximal effect
Outline: as §1

[18] = Quantitative High-Throughput drug screen in 47 multiple myeloma cell lines against the NCATS MIPE library collection: OCIMY5_PLB cell viability assay (AID 1918988); further: potency means the concentration at half of the fitted maximal effect; nearly all actives have a fitted effect of over 65% in size
Outline: as §1

[19] = Quantitative High-Throughput drug screen in 47 multiple myeloma cell lines against the NCATS MIPE library collection: UTMC2_PLB cell viability assay (AID 1919868); settings: CellTiter-Glo ATP luminescence, 48 h; viability (% of DMSO control): at 45.8 µM (top of the series); further: nearly all actives have a fitted effect of over 55% in size
Outline: as §1

[20] = Quantitative High-Throughput drug screen in 47 multiple myeloma cell lines against the NCATS MIPE library collection: VP6_DJ cell viability assay (AID 1919867); further: nearly all actives have a fitted effect of over 40% in size; further: potency means the concentration at half of the fitted maximal effect
Outline: as §1

Row | SMILES | Potency [1] | Potency [2] | Potency [3] | Potency [4] | Potency [5] | Potency [6] | Potency [7] | Potency [8] | Potency [9] | Potency [10] | Potency [11] | Potency [12] | Potency [13] | Potency [14] | Potency [15] | Potency [16] | Potency [17] | Potency [18] | Potency [19] | Potency [20]
1 | CN[C@H]1[C@@H](O[C@@H]2[C@H](O[C@@H]3[C@@H](O)[C@@H](O)[C@@H](N=C(N)N)[C@@H](O)[C@@H]3N=C(N)N)O[C@H](C)[C@@]2(O)C=O)O[C@@H](CO)[C@@H](O)[C@H]1O | inactive | inactive | inactive | 0.0053 µM (active) | inactive | inactive | 0.946 µM (active) | inactive | inactive | inactive | inactive | inactive | inactive | inactive | inactive | – | – | – | – | –
2 | CC(=O)OCC(=O)[C@@]12OC(C)(C)O[C@H]1C[C@H]1[C@@H]3C[C@H](F)C4=CC(=O)C=C[C@]4(C)[C@@]3(F)[C@@H](O)C[C@@]12C | inactive | 0.0264 µM (active) | inactive | inactive | inactive | inactive | – | inactive | inactive | inactive | – | inactive | 0.0083 µM (active) | inactive | 0.0166 µM (active) | inactive | inactive | – | – | –
3 | CCCCC(F)(F)[C@@]1(O)CC[C@H]2[C@H](CC(=O)[C@@H]2CCCCCCC(=O)O)O1 | inactive | inactive | inactive | inactive | – | inactive | – | – | – | inactive | inactive | inactive | – | inactive | inactive | – | inactive | 0.235 µM (active) | – | –
4 | N=C1SC(=Cc2ccc(-c3ccc4c(c3)C(=O)NC4=O)o2)C(=O)N1c1ccc(Br)cc1 | 4.18 µM (active) | 2.96 µM (active) | 4.69 µM (active) | inactive | 2.64 µM (active) | – | 3.32 µM (active) | – | 1.66 µM (active) | 2.35 µM (active) | 2.09 µM (active) | – | – | 2.64 µM (active) | inactive | – | inactive | 2.96 µM (active) | – | –
5 | CC(C)=CCCC(C)=CCCC(C)=CCCC(C)=CCCC(C)=CCCC(C)=CCCC(C)=CCCC(C)=CCCC(C)=CCO | inactive | inactive | inactive | inactive | inactive | inactive | – | – | inactive | inactive | inactive | inactive | inactive | inactive | inactive | inactive | inactive | – | inactive | –
6 | Fc1ccc(CNc2ncnc3ccc(F)cc23)cc1 | 10.5 µM (active) | 2.64 µM (active) | 11.8 µM (active) | 5.26 µM (active) | – | 16.6 µM (active) | – | – | 14.8 µM (active) | 4.69 µM (active) | – | – | 5.26 µM (active) | 2.96 µM (active) | 10.5 µM (active) | – | – | 16.6 µM (active) | – | 5.9 µM (active)
7 | CC1(C)OC2CC3C4CC(F)C5=CC(=O)C=CC5(C)C4C(O)CC3(C)[C@]2(C(=O)CO)O1 (stereo partly drawn) | inactive | 0.0023 µM (active) | inactive | 0.132 µM (active) | 0.0209 µM (active) | – | – | inactive | – | inactive | – | inactive | – | inactive | 0.0264 µM (active) | – | inactive | – | inactive | 3.32 µM (active)
8 | O=C(CCCN1CCN(c2ccc(F)cc2)CC1)NC1c2ccccc2CSc2ccccc21 (stereo not drawn) | 18.7 µM (active) | 2.96 µM (active) | 11.8 µM (active) | 4.69 µM (active) | – | 10.5 µM (active) | 5.9 µM (active) | 20.9 µM (active) | 14.8 µM (active) | 11.8 µM (active) | 13.2 µM (active) | 14.8 µM (active) | – | – | 10.5 µM (active) | – | 11.8 µM (active) | 16.6 µM (active) | – | 7.43 µM (active)
9 | CCNC(=O)CCCC=CC[C@@H]1[C@H](C=CC(O)CCc2ccccc2)[C@@H](O)C[C@@H]1O (stereo partly drawn) | 26.4 µM (active) | inactive | inactive | inactive | – | inactive | – | inactive | inactive | inactive | inactive | inactive | 16.6 µM (active) | – | – | – | 3.32 µM (active) | 26.4 µM (active) | inactive | inactive
10 | CCCCn1c(=O)n(Cc2ccccc2F)c(=O)c2[nH]c(Cc3ccc(NC(C)=O)cc3)nc21 | inactive | inactive | 18.7 µM (active) | inactive | 5.9 µM (active) | inactive | – | 18.7 µM (active) | inactive | – | inactive | – | inactive | inactive | – | – | inactive | 11.8 µM (active) | – | inactive
11 | CN(C)CCOc1ccc(-c2nc(-c3ccc4c(c3)CCC4=NO)c(-c3ccncc3)[nH]2)cc1 | 18.7 µM (active) | 20.9 µM (active) | 23.5 µM (active) | 6.62 µM (active) | 13.2 µM (active) | 16.6 µM (active) | – | 26.4 µM (active) | 16.6 µM (active) | 18.7 µM (active) | 16.6 µM (active) | 10.5 µM (active) | 20.9 µM (active) | 16.6 µM (active) | 11.8 µM (active) | – | 9.35 µM (active) | 23.5 µM (active) | – | 18.7 µM (active)
12 | C[C@H](CCC(=O)O)[C@H]1CC[C@H]2[C@H]3[C@@H](CC[C@]12C)[C@@]1(C)CC[C@@H](O)C[C@H]1C[C@@H]3O | inactive | 16.6 µM (active) | inactive | inactive | – | inactive | – | – | – | – | inactive | – | – | 6.62 µM (active) | inactive | inactive | – | – | inactive | 20.9 µM (active)
